{
  "source": "PubChem BioAssay AID504834",
  "about": "(National Center for Advancing Translational Sciences (NCATS), 2011)",
  "note": "Several values for one entry are separate records, joined by “and”; a condition that tells them apart may be missing. Equal entries are not always repeated. In all, about 320,000 compounds went through this assay and about 22,000 (6.9%) were called active. A call without a number means that no potency is given here. Roughly 27% stayed inconclusive and do not appear here. This is one part of a sample in which actives are shown more often than they occur. Values without a mark were called inactive. The call rests on the fitted dose curve; in most records, active means well fitted inhibition curve with a large enough effect; inconclusive means small, poorly fitted or top-dose-only effect, or another doubt; inactive means no such curve, though single readings can be large or run the other way. Potency means the concentration at half of the fitted maximal effect.",
  "data": [
    {"assay": "Primary qHTS for delayed death inhibitors of the malarial parasite plastid, 96 hour incubation", "details": "P. falciparum luciferase reporter growth; series mostly up to 28.7 µM", "procedure,_shortened": "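P. falciparum expressing integrated firefly luciferase grown in erythrocytes (2% hematocrit, 0.05% parasitemia final) with compounds for 96 hours at 37 C, 5% CO2. Growth inhibition read as loss of luminescence after adding luciferase detection reagent.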", "values": [
      {"smiles": "Cc1nc(N)nc(SCc2ccc([N+](=O)[O-])cc2)c1N", "Potency": "inactive"},
      {"smiles": "COc1ccccc1NC(=O)COC(=O)Cc1ccc(S(=O)(=O)N2CCCCC2)s1", "Potency": "inactive"},
      {"smiles": "CC(=O)N[C@@H](C)C(=O)N1CCC(n2nccc2NC(=O)CCCc2ccccc2)CC1", "Potency": "inactive"},
      {"smiles": "CCOc1ccc(CNC(=O)CCC(=O)N2CCSc3ccccc32)cc1", "Potency": "inactive"},
      {"smiles": "COc1ccccc1Cn1c(CO)nc2ccccc21", "Potency": "inactive"},
      {"smiles": "Cc1ccc(S(=O)(=O)CC(=O)Nc2nnc(C)s2)cc1", "Potency": "inactive"},
      {"smiles": "COc1ccccc1C(=O)N1C(CC(=O)Nc2ccccc2C)C(=O)NC2CCCCC21", "note": "(stereo not drawn)", "Potency": "inactive"},
      {"smiles": "CCOC(=O)Cn1c(CN(Cc2ccccc2)Cc2ccccc2)nc2c1c(=O)[nH]c(=O)n2C", "Potency": "3.29 µM (active)"},
      {"smiles": "CC(=O)Oc1ccc(N(C(C)=O)S(=O)(=O)c2ccc3ccccc3c2)cc1Br", "Potency": "inactive"},
      {"smiles": "COc1ccc(CCN2CNc3c(c(=O)n(C)c(=O)n3C)C2)cc1OC", "Potency": "13.1 µM (active)"},
      {"smiles": "O=C(NCc1ccccc1)C1=C[C@H](C2CC2)C[C@H](OCc2ccc(CO)cc2)O1", "Potency": "inactive"},
      {"smiles": "COc1cccc(C2Nc3cccc4cccc(c34)N2)c1", "Potency": "7.38 µM (active)"},
      {"smiles": "Cc1cc(C)n(CCC(=O)N2CCN(S(=O)(=O)c3ccc(C)c(C)c3)CC2)n1", "Potency": "inactive"},
      {"smiles": "COc1ccc(-c2cc(C(=O)NCCCn3ccnc3)no2)cc1", "Potency": "8.28 µM (active)"},
      {"smiles": "CCNC(=S)N(CCN(CC)CC)Cc1cc2cc3c(cc2[nH]c1=O)OCO3", "Potency": "inactive"},
      {"smiles": "O=C(NCCCN1CCCC1=O)c1cccc(S(=O)(=O)NCc2ccccc2)c1", "Potency": "inactive"},
      {"smiles": "CCOC(=O)C1=NN(c2ccc(Cl)cc2)/C(=C/C2=NCCc3cc(OC)c(OC)cc32)S1", "Potency": "4.15 µM (active)"},
      {"smiles": "Cc1ccc(C(=O)NCC(=O)OCC(=O)NC2CCCCCCC2)cc1", "Potency": "inactive"},
      {"smiles": "CN(C)S(=O)(=O)c1ccc(N/C=C(\\[N+](=O)[O-])S(=O)(=O)c2ccccc2)cc1", "Potency": "inactive"},
      {"smiles": "CC(Oc1cccc(Cl)c1)C(=O)Nc1ccc(S(=O)(=O)Nc2ncccn2)cc1", "note": "(stereo not drawn)", "Potency": "inactive"},
      {"smiles": "COC(=O)c1cccc(N2C(=O)C3C4C=CC(CC4)C3C2=O)c1", "note": "(stereo not drawn)", "Potency": "inactive"},
      {"smiles": "Cc1ccc(N2C(=O)C3C4C=CC(CC4)C3C2=O)cc1Cl", "note": "(stereo not drawn)", "Potency": "3.7 µM (active)"},
      {"smiles": "CCCOc1ccc(Cn2ccnc2)cc1[N+](=O)[O-]", "Potency": "inactive"},
      {"smiles": "CCn1cc(/C=C(\\NC(=O)c2cc(OC)c(OC)c(OC)c2)C(=O)N2CCN(C)CC2)c2ccccc21", "Potency": "inactive"},
      {"smiles": "O=C(Nc1cccc(-c2cscn2)c1)C1CCN(Cc2ccsc2)CC1", "Potency": "inactive"},
      {"smiles": "CSc1nnc(C2CCCN(CC(=O)Nc3ccccc3N3CCOCC3)C2)n1C(C)C", "note": "(stereo not drawn)", "Potency": "inactive"},
      {"smiles": "CN(CC(=O)Nc1ccc(F)cc1)C(=O)c1ccc(-c2ccc(Cl)cc2)o1", "Potency": "2.33 µM (active)"},
      {"smiles": "CSc1ncccc1C(=O)Nc1ccc2c(c1)OCO2", "Potency": "inactive"},
      {"smiles": "Cc1ccc(C(=O)NCCNC(=O)c2cnccn2)cc1", "Potency": "inactive"},
      {"smiles": "O=C(OCc1ccc([N+](=O)[O-])cc1)C1CC(=O)N(Cc2ccccc2Cl)C1", "note": "(stereo not drawn)", "Potency": "inactive"},
      {"smiles": "O=C(OCC(=O)c1cccs1)c1ccc([N+](=O)[O-])o1", "Potency": "inactive"},
      {"smiles": "Cc1ccc(-n2ncc3c(=O)n(-c4ccc(C)c(C)c4)c(-c4ccco4)nc32)cc1", "Potency": "9.28 µM (active)"},
      {"smiles": "CCCCC(CCC(=O)Nc1ccc(C(=O)OCC)cc1)C(=O)O", "note": "(stereo not drawn)", "Potency": "inactive"},
      {"smiles": "Cn1c(-c2ccc(F)cc2)cc2onc(-c3ccccc3Cl)c2c1=O", "Potency": "inactive"},
      {"smiles": "O=C(O)CCCC(=O)N1N=C(c2ccco2)CC1c1ccco1", "note": "(stereo not drawn)", "Potency": "inactive"},
      {"smiles": "COc1cccc(CNS(=O)(=O)c2ccc3c(c2)CC(C)N3C(C)=O)c1", "note": "(stereo not drawn)", "Potency": "10.4 µM (active)"},
      {"smiles": "CCc1nn(CCCC(=O)Nc2ccc(C)c(C)c2)c(=O)c2cc3occc3n12", "Potency": "inactive"},
      {"smiles": "Cn1c(=O)c2c(n(Cc3ccccc3)c1=O)NC(=O)C2CC(=O)N1CCc2ccccc2C1", "note": "(stereo not drawn)", "Potency": "11.7 µM (active)"},
      {"smiles": "Cc1cc(C)nc(Nc2n[nH]c(-c3ccccc3N)n2)n1", "Potency": "inactive"},
      {"smiles": "CC1CCN(S(=O)(=O)c2ccc(NC(=O)C3CC(=O)N(c4ccccc4)C3)cc2)CC1", "note": "(stereo not drawn)", "Potency": "inactive"},
      {"smiles": "CCCC(=O)Nc1nnc(-c2ccccc2)o1", "Potency": "inactive"},
      {"smiles": "CCc1ccccc1NC(=O)CSc1nnc(CCNC(=O)OC(C)(C)C)o1", "Potency": "inactive"},
      {"smiles": "COc1ccccc1OCC(O)CN1CCOCC1", "note": "(stereo not drawn)", "Potency": "inactive"},
      {"smiles": "COC(=O)c1ccc2ccccc2c1OC1OC(CO)C(O)C(O)C1NC(C)=O", "note": "(stereo not drawn)", "Potency": "10.4 µM (active)"},
      {"smiles": "CCOCCCNC(=O)c1cn(CC(C)C)c(=O)c2c1c1ccccc1n2C", "Potency": "inactive"},
      {"smiles": "CC[N+]1(C)CCCC(OC(=O)C(O)(c2ccccc2)c2ccccc2)C1", "note": "(stereo not drawn)", "Potency": "8.49 µM (active) and 10.4 µM (active)"},
      {"smiles": "CC(=O)c1ccc(NC(=O)C2CCCN2S(=O)(=O)c2cccs2)cc1", "note": "(stereo not drawn)", "Potency": "inactive"},
      {"smiles": "O=C(O)C1=C[C@H](c2cccs2)C[C@H](OCCCCO)O1", "Potency": "inactive"},
      {"smiles": "CC1Cc2ccccc2N1C(=O)CSc1nnc(-c2ccc(S(=O)(=O)N3CCCC3)cc2)n1C", "note": "(stereo not drawn)", "Potency": "inactive"},
      {"smiles": "CN(Cc1ccccc1)CC(O)COc1ccc(CNCc2cc3ccccc3s2)cc1", "note": "(stereo not drawn)", "Potency": "4.15 µM (active)"},
      {"smiles": "O=C(O)C1CCCN(S(=O)(=O)c2cccc3cccnc23)C1", "note": "(stereo not drawn)", "Potency": "2.08 µM (active)"},
      {"smiles": "COc1ccccc1C1CCN(C(=S)Nc2ccc(Br)cc2)CC1", "Potency": "inactive"},
      {"smiles": "CC(=O)Nc1ccc(-c2csc(NC=C3C(=O)OC(C)(C)OC3=O)n2)cc1", "Potency": "inactive"},
      {"smiles": "CCN(CC)C(=O)c1ccc(O)c(OC)c1", "Potency": "inactive"},
      {"smiles": "CC(=O)Nc1ccc(NC(=S)NC(=O)/C=C/c2ccccc2)cc1", "Potency": "inactive"},
      {"smiles": "COc1ccc(-c2cn3cccnc3n2)cc1", "activity change, negative = inhibition": "-27.3% [at 5.75 µM]"},
      {"smiles": "CCNC(=O)CSc1nc(-c2ccccc2)cs1", "Potency": "inactive"},
      {"smiles": "O=C(CN1CCN(S(=O)(=O)c2ccc(F)cc2)CC1)NC1CC1", "Potency": "inactive"},
      {"smiles": "Cn1c(=O)c2c(-c3cccc(Br)c3)c(C#N)c(N)nc2n(C)c1=O", "Potency": "inactive"},
      {"smiles": "CCOc1cccc2cc(C(=O)OCC(=O)Nc3c(C)cccc3CC)c(=O)oc12", "Potency": "inactive"},
      {"smiles": "O=C(Nc1nnc(-c2ccc(F)cc2)s1)c1c(F)cccc1Cl", "Potency": "inactive"},
      {"smiles": "Cc1c(C(C)CCCO)oc(=O)c2c1Oc1c(C)c(C(C)C[C@@H](C)O)oc(=O)c1C2", "note": "(stereo partly drawn)", "Potency": "inactive"},
      {"smiles": "O=C(Cc1c(Cl)cccc1Cl)NC1CC1", "Potency": "inactive"}
    ]}
  ]
}
